# Measurements reported in the supplement of paper PMC8728848.
# The full list was thinned out, with the strongest signals kept by preference.
# B1: AFL6 (Aspergillus fumigatus), Q4WKJ1 (protein)
# chain: MSFHLTAEDIRIEDGHRLVARLRNADGDLQDASIDLNTCLGNDNGHFQWDGVDFSHSAQDVHFAIEGGGQVPVLRAQLANQDGEFQDADVNLSERIENINGEFVFH
# How the values were obtained:
# Experiment in all cases: glycan array binding signal (z-score within array); higher = stronger binding
# Conditions in all cases: glycan notation: IUPAC condensed, linker removed
# [1] = target: Fuc(a1-2)Gal(b1-3)GalNAc(a1-3)[Fuc(a1-2)]Gal(b1-4)Glc
# Summary of the method: (§1)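 Glycan array binding is given as a within-array Z-score, which can be read as non-binding when negative. The arrays, 3228 of them, came from the Consortium for Functional Glycomics database and were retained only where the protein sequence was available. Z-scores were averaged across arrays of the same protein sequence at different concentrations or buffers and across linkers.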
# [2] = target: Fuc(a1-2)Gal(b1-3)GlcNAc(b1-2)Man(a1-3)[Fuc(a1-2)Gal(b1-3)GlcNAc(b1-2)Man(a1-6)]Man(b1-4)GlcNAc(b1-4)GlcNAc
# Summary of the method: as §1
# Fuc(a1-2)Gal(b1-4)Glc6S = target: Fuc(a1-2)Gal(b1-4)Glc6S
# Summary of the method: as §1
# [3] = target: Fuc(a1-2)Gal(b1-4)GlcNAc6S
# Summary of the method: as §1
# [4] = target: Fuc(a1-2)[Gal(a1-3)]Gal(b1-3)GlcNAc
# Summary of the method: as §1
# [5] = target: Fuc(a1-2)[Gal(a1-3)]Gal(b1-3)GlcNAc(b1-6)GalNAc
# Summary of the method: as §1
# [6] = target: Fuc(a1-2)[Gal(a1-3)]Gal(b1-4)GlcNAc(b1-2)Man(a1-3)[Fuc(a1-2)[Gal(a1-3)]Gal(b1-4)GlcNAc(b1-2)Man(a1-6)]Man(b1-4)GlcNAc(b1-4)GlcNAc
# Summary of the method: as §1
# [7] = target: Fuc(a1-2)[GalNAc(a1-3)]Gal
# Summary of the method: as §1
# [8] = target: Fuc(a1-2)[GalNAc(a1-3)]Gal(b1-4)GlcNAc(b1-3)GalNAc
# Summary of the method: as §1
# [9] = target: Gal(a1-3)Gal(b1-3)GlcNAc(b1-2)Man(a1-3)[Gal(a1-3)Gal(b1-3)GlcNAc(b1-2)Man(a1-6)]Man(b1-4)GlcNAc(b1-4)GlcNAc
# Summary of the method: as §1
# [10] = target: Gal(a1-4)Gal(b1-4)GlcNAc(b1-3)Gal(b1-4)Glc
# Summary of the method: as §1
# Gal(b1-3)GalNAc(b1-3)Gal = target: Gal(b1-3)GalNAc(b1-3)Gal
# Summary of the method: as §1
# [11] = target: Gal(b1-3)GlcNAc(b1-3)Gal(b1-4)GlcNAc
# Summary of the method: as §1
# [12] = target: Gal(b1-3)GlcNAc(b1-3)Gal(b1-4)GlcNAc(b1-2)[Gal(b1-3)GlcNAc(b1-3)Gal(b1-4)GlcNAc(b1-6)]Man(a1-6)[Gal(b1-3)GlcNAc(b1-3)Gal(b1-4)GlcNAc(b1-2)Man(a1-3)]Man(b1-4)GlcNAc(b1-4)[Fuc(a1-6)]GlcNAc
# Summary of the method: as §1
# [13] = target: Gal(b1-3)[Fuc(a1-4)]GlcNAc(b1-3)Gal(b1-3)[Fuc(a1-4)]GlcNAc
# Summary of the method: as §1
# [14] = target: Gal(b1-4)GlcNAc(b1-2)[Gal(b1-4)GlcNAc(b1-6)]Man(a1-6)[GlcNAc(b1-4)][Gal(b1-4)GlcNAc(b1-2)[Gal(b1-4)GlcNAc(b1-4)]Man(a1-3)]Man(b1-4)GlcNAc(b1-4)[Fuc(a1-6)]GlcNAc
# Summary of the method: as §1
# [15] = target: Gal(b1-4)GlcNAc(b1-3)Gal(b1-4)GlcNAc(b1-3)Gal(b1-4)GlcNAc(b1-2)Man(a1-3)[Gal(b1-4)GlcNAc(b1-3)Gal(b1-4)GlcNAc(b1-3)Gal(b1-4)GlcNAc(b1-2)Man(a1-6)]Man(b1-4)GlcNAc(b1-4)GlcNAc
# Summary of the method: as §1
# [16] = target: Gal(b1-4)GlcNAc(b1-3)Gal(b1-4)GlcNAc(b1-3)Gal(b1-4)GlcNAc(b1-3)Gal(b1-4)GlcNAc(b1-2)Man(a1-3)[Gal(b1-4)GlcNAc(b1-3)Gal(b1-4)GlcNAc(b1-3)Gal(b1-4)GlcNAc(b1-3)Gal(b1-4)GlcNAc(b1-2)Man(a1-6)]Man(b1-4)GlcNAc(b1-4)[Fuc(a1-6)]GlcNAc
# Summary of the method: as §1
# [17] = target: Gal(b1-4)GlcNAc(b1-3)Gal(b1-4)GlcNAc(b1-3)[Gal(b1-4)GlcNAc(b1-3)Gal(b1-4)GlcNAc(b1-6)]GalNAc
# Summary of the method: as §1
# [18] = target: Gal(b1-4)GlcNAc(b1-3)[Fuc(a1-3)GlcNAc(b1-6)]Gal(b1-4)Glc
# Summary of the method: as §1
# [19] = target: Gal3S(b1-3)[Fuc(a1-4)]GlcNAc
# Summary of the method: as §1
# Gal6P(b1-4)GlcNAc = target: Gal6P(b1-4)GlcNAc
# Summary of the method: as §1
# [20] = target: GalNAc(b1-3)Gal(a1-4)Gal(b1-4)GlcNAc(b1-3)Gal(b1-4)Glc
# Summary of the method: as §1
# GalNAc(b1-3)GalNAc = target: GalNAc(b1-3)GalNAc
# Summary of the method: as §1
# [21] = target: GlcNAc(a1-4)Gal(b1-4)GlcNAc
# Summary of the method: as §1
# [22] = target: GlcNAc(a1-4)Gal(b1-4)GlcNAc(b1-3)Gal(b1-4)Glc
# Summary of the method: as §1
# [23] = target: GlcNAc(a1-4)Gal(b1-4)GlcNAc(b1-3)Gal(b1-4)GlcNAc
# Summary of the method: as §1
# [24] = target: GlcNAc(a1-4)Gal(b1-4)GlcNAc(b1-3)Gal(b1-4)GlcNAc(b1-3)Gal(b1-4)GlcNAc
# Summary of the method: as §1
# [25] = target: GlcNAc(b1-2)[GlcNAc(b1-6)]Man(a1-6)[GlcNAc(b1-4)][GlcNAc(b1-2)Man(a1-3)]Man(b1-4)GlcNAc(b1-4)GlcNAc
# Summary of the method: as §1
# [26] = target: GlcNAc(b1-3)Gal(b1-4)GlcNAc(b1-3)Gal(b1-4)GlcNAc(b1-2)Man(a1-3)[GlcNAc(b1-3)Gal(b1-4)GlcNAc(b1-3)Gal(b1-4)GlcNAc(b1-2)Man(a1-6)]Man(b1-4)GlcNAc(b1-4)[Fuc(a1-6)]GlcNAc
# Summary of the method: as §1
# [27] = target: GlcNAc(b1-3)Gal(b1-4)GlcNAc(b1-3)Gal(b1-4)GlcNAc(b1-3)GalNAc
# Summary of the method: as §1
# [28] = target: GlcNAc(b1-4)[GlcNAc(b1-6)]GalNAc
# Summary of the method: as §1
# GlcNAc(b1-6)GalNAc = target: GlcNAc(b1-6)GalNAc
# Summary of the method: as §1
# [29] = target: Man(a1-2)Man(a1-6)[Man(a1-3)]Man(a1-6)[Man(a1-2)Man(a1-2)Man(a1-3)]Man
# Summary of the method: as §1
# Man(b1-4)GlcNAc = target: Man(b1-4)GlcNAc
# Summary of the method: as §1
# [30] = target: Neu5Ac(a2-3)Gal(b1-3)GlcNAc(b1-2)Man(a1-3)[GlcNAc(b1-4)][Neu5Ac(a2-3)Gal(b1-3)GlcNAc(b1-2)Man(a1-6)]Man(b1-4)GlcNAc(b1-4)GlcNAc
# Summary of the method: as §1
# [31] = target: Neu5Ac(a2-3)Gal(b1-4)GlcNAc(b1-2)Man(a1-3)[Neu5Ac(a2-3)Gal(b1-4)GlcNAc(b1-2)Man(a1-6)]Man(b1-4)GlcNAc(b1-4)GlcNAc
# Summary of the method: as §1
# [32] = target: Neu5Ac(a2-3)Gal(b1-4)GlcNAc(b1-3)Gal(b1-4)GlcNAc(b1-3)Gal(b1-4)GlcNAc(b1-2)Man(a1-3)[Neu5Ac(a2-3)Gal(b1-4)GlcNAc(b1-3)Gal(b1-4)GlcNAc(b1-3)Gal(b1-4)GlcNAc(b1-2)Man(a1-6)]GalNAc
# Summary of the method: as §1
# [33] = target: Neu5Ac(a2-3)Gal(b1-4)GlcNAc(b1-6)GalNAc
# Summary of the method: as §1
# [34] = target: Neu5Ac(a2-3)[GalNAc(b1-4)]Gal(b1-4)Glc
# Summary of the method: as §1
# [35] = target: Neu5Ac(a2-6)Gal(b1-4)GlcNAc(b1-2)Man(a1-3)Man(b1-4)GlcNAc(b1-4)GlcNAc
# Summary of the method: as §1
# [36] = target: Neu5Ac(a2-6)Gal(b1-4)GlcNAc(b1-2)Man(a1-3)[Neu5Ac(a2-3)Gal(b1-4)GlcNAc(b1-2)Man(a1-6)]Man(b1-4)GlcNAc(b1-4)GlcNAc
# Summary of the method: as §1
# [37] = target: Neu5Ac(a2-6)Gal(b1-4)GlcNAc(b1-3)Gal(b1-4)GlcNAc(b1-3)Gal(b1-4)GlcNAc(b1-2)Man(a1-3)[Neu5Ac(a2-6)Gal(b1-4)GlcNAc(b1-3)Gal(b1-4)GlcNAc(b1-3)Gal(b1-4)GlcNAc(b1-2)Man(a1-6)]GalNAc
# Summary of the method: as §1
# [38] = target: Neu5Ac(a2-6)Gal(b1-4)GlcNAc(b1-6)[Gal(b1-3)GlcNAc(b1-3)]Gal(b1-4)Glc
# Summary of the method: as §1
# [39] = target: Neu5Ac(a2-6)GlcNAc(b1-4)GlcNAc
# Summary of the method: as §1
# [40] = target: Neu5Ac(a2-8)Neu5Ac(a2-3)Gal(b1-3)GalNAc(b1-4)[Neu5Ac(a2-3)]Gal(b1-4)Glc
# Summary of the method: as §1
# [41] = target: Neu5Ac(a2-8)Neu5Ac(a2-3)[Gal(b1-3)GalNAc(b1-4)]Gal(b1-4)Glc
# Summary of the method: as §1
binder,measurement,setting,value
B1,glycan array binding signal (z-score),[1],-0.421
same,glycan array binding signal (z-score),[2],2.45
same,glycan array binding signal (z-score),Fuc(a1-2)Gal(b1-4)Glc6S,-0.234
same,glycan array binding signal (z-score),[3],-0.334
same,glycan array binding signal (z-score),[4],-0.417
same,glycan array binding signal (z-score),[5],-0.178
same,glycan array binding signal (z-score),[6],0.717
same,glycan array binding signal (z-score),[7],0.228
same,glycan array binding signal (z-score),[8],-0.656
same,glycan array binding signal (z-score),[9],0.406
same,glycan array binding signal (z-score),[10],0.039
same,glycan array binding signal (z-score),Gal(b1-3)GalNAc(b1-3)Gal,-0.263
same,glycan array binding signal (z-score),[11],-0.706
same,glycan array binding signal (z-score),[12],1.91
same,glycan array binding signal (z-score),[13],-0.509
same,glycan array binding signal (z-score),[14],-0.245
same,glycan array binding signal (z-score),[15],2.41
same,glycan array binding signal (z-score),[16],2.99
same,glycan array binding signal (z-score),[17],4.09
same,glycan array binding signal (z-score),[18],-0.272
same,glycan array binding signal (z-score),[19],-0.44
same,glycan array binding signal (z-score),Gal6P(b1-4)GlcNAc,-0.655
same,glycan array binding signal (z-score),[20],-0.055
same,glycan array binding signal (z-score),GalNAc(b1-3)GalNAc,-0.414
same,glycan array binding signal (z-score),[21],2.64
same,glycan array binding signal (z-score),[22],2.89
same,glycan array binding signal (z-score),[23],3.58
same,glycan array binding signal (z-score),[24],3.77
same,glycan array binding signal (z-score),[25],-0.56
same,glycan array binding signal (z-score),[26],2.48
same,glycan array binding signal (z-score),[27],-0.176
same,glycan array binding signal (z-score),[28],-0.154
same,glycan array binding signal (z-score),GlcNAc(b1-6)GalNAc,-0.476
same,glycan array binding signal (z-score),[29],-0.466
same,glycan array binding signal (z-score),Man(b1-4)GlcNAc,-0.133
same,glycan array binding signal (z-score),[30],-0.296
same,glycan array binding signal (z-score),[31],0.029
same,glycan array binding signal (z-score),[32],4.83
same,glycan array binding signal (z-score),[33],0.04
same,glycan array binding signal (z-score),[34],0.054
same,glycan array binding signal (z-score),[35],0.065
same,glycan array binding signal (z-score),[36],-0.35
same,glycan array binding signal (z-score),[37],3.09
same,glycan array binding signal (z-score),[38],0.854
same,glycan array binding signal (z-score),[39],-0.135
same,glycan array binding signal (z-score),[40],-0.5
same,glycan array binding signal (z-score),[41],-0.306
